Measurements: paper PMC7862700, “An all-to-all approach to the identification of sequence-specific readers for epigenetic DNA modifications on cytosine”

Assays:
Assay in all cases: DAPPL (digital affinity profiling via proximity ligation, sequencing); 10 mM Tris-HCl pH 7.5, 50 mM NaCl, 1 mM DTT, 4% glycerol, room temperature, 30 min; GST-TFs on glutathione beads, 16-mer random dsDNA library, 0.1% formaldehyde crosslink after washing; high values mean tight binding
Details in all cases: protein: recombinant; tags: N-terminal GST; dsDNA, one strand shown
ERF = target: T1, ERF (Homo sapiens, UniProt P50548 1-548)
T1 sequence: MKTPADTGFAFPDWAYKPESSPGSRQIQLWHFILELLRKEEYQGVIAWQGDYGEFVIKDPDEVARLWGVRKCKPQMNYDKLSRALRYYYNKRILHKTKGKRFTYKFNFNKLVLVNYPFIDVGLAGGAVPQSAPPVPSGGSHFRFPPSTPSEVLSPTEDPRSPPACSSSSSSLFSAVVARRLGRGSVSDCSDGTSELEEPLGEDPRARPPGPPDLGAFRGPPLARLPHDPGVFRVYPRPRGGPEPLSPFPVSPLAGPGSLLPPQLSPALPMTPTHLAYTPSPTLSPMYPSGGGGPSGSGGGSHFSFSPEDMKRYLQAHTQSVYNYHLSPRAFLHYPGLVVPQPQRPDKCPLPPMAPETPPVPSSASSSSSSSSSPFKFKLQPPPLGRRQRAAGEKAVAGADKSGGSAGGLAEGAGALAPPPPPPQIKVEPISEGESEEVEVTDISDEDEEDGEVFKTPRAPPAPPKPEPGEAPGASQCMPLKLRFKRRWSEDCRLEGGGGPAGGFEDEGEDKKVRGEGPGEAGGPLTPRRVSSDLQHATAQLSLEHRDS
Summary of the method: (§1)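 Binding signal is defined as a hexamer's read frequency for one factor over its frequency for the tag-only sample. To obtain reads, GST-fused human transcription factors were expressed in yeast, captured on glutathione beads, barcoded with DNA and pooled with that sample. Pools met 200 nmole of a 16-mer random double-stranded DNA library in Tris/NaCl/DTT/glycerol buffer for 30 min at room temperature before washing, 0.1% formaldehyde crosslinking, proximity ligation (BsaI/T4 ligase, 1 h, 37 °C), PCR and Illumina NextSeq500 sequencing.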

ETV3L = target: T2, ETV3L (Homo sapiens, UniProt Q6ZN32 1-361)
T2 sequence: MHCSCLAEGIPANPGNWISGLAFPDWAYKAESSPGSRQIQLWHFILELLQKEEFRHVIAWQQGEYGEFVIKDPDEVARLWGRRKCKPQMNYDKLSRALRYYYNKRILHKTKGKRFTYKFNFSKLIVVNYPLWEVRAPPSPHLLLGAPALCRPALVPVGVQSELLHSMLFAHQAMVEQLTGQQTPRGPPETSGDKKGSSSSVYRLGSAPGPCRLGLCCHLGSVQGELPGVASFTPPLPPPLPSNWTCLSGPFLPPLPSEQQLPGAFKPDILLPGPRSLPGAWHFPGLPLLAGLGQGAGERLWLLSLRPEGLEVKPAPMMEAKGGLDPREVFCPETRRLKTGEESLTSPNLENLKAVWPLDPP
Summary of the method: as §1

ETS2 = target: T3, ETS2 (Homo sapiens, UniProt P15036 1-469)
T3 sequence: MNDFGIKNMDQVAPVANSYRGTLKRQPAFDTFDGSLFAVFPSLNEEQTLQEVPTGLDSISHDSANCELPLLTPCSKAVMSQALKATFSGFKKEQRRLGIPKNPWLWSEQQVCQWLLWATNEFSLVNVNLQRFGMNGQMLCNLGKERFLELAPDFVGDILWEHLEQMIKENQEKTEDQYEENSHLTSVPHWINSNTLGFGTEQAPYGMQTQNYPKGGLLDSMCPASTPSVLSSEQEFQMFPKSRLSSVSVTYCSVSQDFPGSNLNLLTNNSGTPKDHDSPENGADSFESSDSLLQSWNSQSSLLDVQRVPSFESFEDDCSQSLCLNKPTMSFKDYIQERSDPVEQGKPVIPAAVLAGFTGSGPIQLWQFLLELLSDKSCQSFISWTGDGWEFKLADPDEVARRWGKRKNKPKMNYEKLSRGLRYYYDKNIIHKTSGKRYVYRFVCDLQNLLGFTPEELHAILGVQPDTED
Summary of the method: as §1

SPDEF = target: T4, SPDEF (Homo sapiens, UniProt O95238 1-335)
T4 sequence: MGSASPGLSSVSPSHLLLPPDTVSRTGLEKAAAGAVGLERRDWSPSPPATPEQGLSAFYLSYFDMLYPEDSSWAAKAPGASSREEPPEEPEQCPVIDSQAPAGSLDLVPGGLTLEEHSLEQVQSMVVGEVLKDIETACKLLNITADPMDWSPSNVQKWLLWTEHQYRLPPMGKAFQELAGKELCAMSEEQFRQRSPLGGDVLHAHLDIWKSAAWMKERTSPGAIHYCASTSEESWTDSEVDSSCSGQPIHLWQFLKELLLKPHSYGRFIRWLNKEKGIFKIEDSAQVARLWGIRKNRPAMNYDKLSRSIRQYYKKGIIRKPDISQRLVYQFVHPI
Summary of the method: as §1

ETV7 = target: T5, ETV7 (Homo sapiens, UniProt Q9Y603 1-341)
T5 sequence: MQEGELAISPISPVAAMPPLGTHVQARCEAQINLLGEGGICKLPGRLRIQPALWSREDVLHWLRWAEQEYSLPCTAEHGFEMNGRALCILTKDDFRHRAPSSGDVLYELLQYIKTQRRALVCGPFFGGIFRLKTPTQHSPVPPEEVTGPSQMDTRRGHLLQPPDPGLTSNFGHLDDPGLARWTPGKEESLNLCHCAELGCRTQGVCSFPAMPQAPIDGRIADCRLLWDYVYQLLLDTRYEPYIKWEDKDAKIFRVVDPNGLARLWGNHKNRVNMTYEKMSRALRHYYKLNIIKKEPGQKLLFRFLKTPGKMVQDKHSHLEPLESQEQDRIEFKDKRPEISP
Summary of the method: as §1

ELF5 = target: T6, ELF5 (Homo sapiens, UniProt Q9UKW6-2 1-255)
T6 sequence: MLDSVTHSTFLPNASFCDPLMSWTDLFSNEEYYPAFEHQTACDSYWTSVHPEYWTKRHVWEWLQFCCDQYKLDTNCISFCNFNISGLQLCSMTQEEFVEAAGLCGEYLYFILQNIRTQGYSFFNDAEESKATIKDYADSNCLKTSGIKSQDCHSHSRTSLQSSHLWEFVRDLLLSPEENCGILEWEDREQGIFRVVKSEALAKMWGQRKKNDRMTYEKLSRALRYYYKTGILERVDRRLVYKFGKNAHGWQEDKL
Summary of the method: as §1

ETV3 = target: T7, ETV3 (Homo sapiens, UniProt P41162-2 1-143)
T7 sequence: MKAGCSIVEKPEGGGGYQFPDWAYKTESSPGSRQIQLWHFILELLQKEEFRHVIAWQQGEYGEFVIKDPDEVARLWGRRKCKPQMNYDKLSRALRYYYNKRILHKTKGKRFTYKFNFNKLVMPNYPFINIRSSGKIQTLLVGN
Summary of the method: as §1

ETV6 = ETV6 (Homo sapiens, UniProt P41212 1-452)
Summary of the method: as §1

Sequence of ETV6 (P41212 whole entry): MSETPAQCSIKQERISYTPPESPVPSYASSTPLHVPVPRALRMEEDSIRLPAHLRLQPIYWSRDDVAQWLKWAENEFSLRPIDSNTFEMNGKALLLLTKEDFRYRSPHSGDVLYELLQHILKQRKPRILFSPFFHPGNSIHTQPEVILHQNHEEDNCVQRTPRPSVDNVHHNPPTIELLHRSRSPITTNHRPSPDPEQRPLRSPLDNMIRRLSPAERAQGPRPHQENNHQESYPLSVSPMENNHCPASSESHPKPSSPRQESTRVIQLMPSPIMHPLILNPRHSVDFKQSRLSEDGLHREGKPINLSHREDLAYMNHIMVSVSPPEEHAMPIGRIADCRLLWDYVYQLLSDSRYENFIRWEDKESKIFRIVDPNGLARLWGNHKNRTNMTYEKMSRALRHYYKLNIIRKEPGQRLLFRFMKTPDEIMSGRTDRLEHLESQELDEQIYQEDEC

Row | Sequence | binding signal (ERF) | binding signal (ETV3L) | binding signal (ETS2) | binding signal (SPDEF) | binding signal (ETV7) | binding signal (ELF5) | binding signal (ETV3) | binding signal (ETV6)
1 | GATTTT | 1.16 fold enrichment (6-mer frequency, TF over GST control) | 1.24 fold enrichment (6-mer frequency, TF over GST control) | 1.17 fold enrichment (6-mer frequency, TF over GST control) | 1.14 fold enrichment (6-mer frequency, TF over GST control) | 1.13 fold enrichment (6-mer frequency, TF over GST control) | 1.13 fold enrichment (6-mer frequency, TF over GST control) | 1.08 fold enrichment (6-mer frequency, TF over GST control) | 1.11 fold enrichment (6-mer frequency, TF over GST control)
2 | TCCTGC | 1.43 fold enrichment (6-mer frequency, TF over GST control) | 1.71 fold enrichment (6-mer frequency, TF over GST control) | 1.65 fold enrichment (6-mer frequency, TF over GST control) | 1.98 fold enrichment (6-mer frequency, TF over GST control) | 1.69 fold enrichment (6-mer frequency, TF over GST control) | 2.12 fold enrichment (6-mer frequency, TF over GST control) | 1.73 fold enrichment (6-mer frequency, TF over GST control) | 1.77 fold enrichment (6-mer frequency, TF over GST control)
3 | CCTCCA | 1.34 fold enrichment (6-mer frequency, TF over GST control) | 1.24 fold enrichment (6-mer frequency, TF over GST control) | 1.31 fold enrichment (6-mer frequency, TF over GST control) | 1.34 fold enrichment (6-mer frequency, TF over GST control) | 1.36 fold enrichment (6-mer frequency, TF over GST control) | 1.42 fold enrichment (6-mer frequency, TF over GST control) | 1.24 fold enrichment (6-mer frequency, TF over GST control) | 1.29 fold enrichment (6-mer frequency, TF over GST control)
4 | AACACT | 1.21 fold enrichment (6-mer frequency, TF over GST control) | 1.3 fold enrichment (6-mer frequency, TF over GST control) | 1.37 fold enrichment (6-mer frequency, TF over GST control) | 1.22 fold enrichment (6-mer frequency, TF over GST control) | 1.32 fold enrichment (6-mer frequency, TF over GST control) | 1.34 fold enrichment (6-mer frequency, TF over GST control) | 1.29 fold enrichment (6-mer frequency, TF over GST control) | 1.4 fold enrichment (6-mer frequency, TF over GST control)
5 | TACTCT | 1.46 fold enrichment (6-mer frequency, TF over GST control) | 1.37 fold enrichment (6-mer frequency, TF over GST control) | 1.3 fold enrichment (6-mer frequency, TF over GST control) | 1.39 fold enrichment (6-mer frequency, TF over GST control) | 1.33 fold enrichment (6-mer frequency, TF over GST control) | 1.38 fold enrichment (6-mer frequency, TF over GST control) | 1.39 fold enrichment (6-mer frequency, TF over GST control) | 1.39 fold enrichment (6-mer frequency, TF over GST control)
6 | ATTGCA | 1.23 fold enrichment (6-mer frequency, TF over GST control) | 1.19 fold enrichment (6-mer frequency, TF over GST control) | 1.15 fold enrichment (6-mer frequency, TF over GST control) | 1.18 fold enrichment (6-mer frequency, TF over GST control) | 1.17 fold enrichment (6-mer frequency, TF over GST control) | 1.16 fold enrichment (6-mer frequency, TF over GST control) | 1.09 fold enrichment (6-mer frequency, TF over GST control) | 1.21 fold enrichment (6-mer frequency, TF over GST control)
7 | TCCAAC | 1.2 fold enrichment (6-mer frequency, TF over GST control) | 1.18 fold enrichment (6-mer frequency, TF over GST control) | 1.25 fold enrichment (6-mer frequency, TF over GST control) | 1.28 fold enrichment (6-mer frequency, TF over GST control) | 1.32 fold enrichment (6-mer frequency, TF over GST control) | 1.12 fold enrichment (6-mer frequency, TF over GST control) | 1.2 fold enrichment (6-mer frequency, TF over GST control) | 1.14 fold enrichment (6-mer frequency, TF over GST control)
8 | CATCTT | 1.26 fold enrichment (6-mer frequency, TF over GST control) | 1.28 fold enrichment (6-mer frequency, TF over GST control) | 1.23 fold enrichment (6-mer frequency, TF over GST control) | 1.03 fold enrichment (6-mer frequency, TF over GST control) | 1.25 fold enrichment (6-mer frequency, TF over GST control) | 1.17 fold enrichment (6-mer frequency, TF over GST control) | 1.18 fold enrichment (6-mer frequency, TF over GST control) | 1.25 fold enrichment (6-mer frequency, TF over GST control)
9 | CCCTCG | 1.24 fold enrichment (6-mer frequency, TF over GST control) | 1.24 fold enrichment (6-mer frequency, TF over GST control) | 1.29 fold enrichment (6-mer frequency, TF over GST control) | 1.23 fold enrichment (6-mer frequency, TF over GST control) | 1.3 fold enrichment (6-mer frequency, TF over GST control) | 1.19 fold enrichment (6-mer frequency, TF over GST control) | 1.16 fold enrichment (6-mer frequency, TF over GST control) | 1.18 fold enrichment (6-mer frequency, TF over GST control)
